Results from PubChem BioAssay (NCI).
The panel holds about 83,000 compounds, 20% with a hit somewhere; the sample as a whole holds those more often.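 Cells were grown in 96-well plates and exposed to the test compound at a single concentration for 48 hours; results are reported as percent growth, with values below 10 considered active.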 Values without a mark were called inactive. Activity calls are given as the source filed them.

Tested on: HL-60(TB) leukemia
Assay: NCI-60 one-dose screen, 48 h (100 = growth as untreated, 0 = no growth, -100 = all killed)
Conditions: 10 µM unless noted

SMILES | growth
COc1cc(-c2nc(SCCC(C)C)nc(N3CCOCC3)c2C#N)cc(OC)c1OC | 95.2%
CN1C(=O)/C(=C2\SC(=Nc3ccccc3)N(Nc3ccccc3)C2=O)c2ccccc21 | 108%
COc1ccc(-c2nc3sc(C4CC4)nn3c2/C=C2/C(=O)Nc3ccc(OC)cc32)cc1 | 97%
CC(C)c1ccc(Cn2ccc3c4c(N)nc(NC5CC5)nc4ccc32)cc1 | -68.8% (active)
COc1ccc(C(=O)c2cc3c(OC)c(OC)c(OC)cc3[nH]2)cc1 | 36.1%
COc1ccc2c(c1)N(CCO)C1=C(C(=O)OC1)C2c1ccccc1 (stereo not given) | -20% (active)
CCOc1ccc([C@@H]2[C@@H](Oc3ccccc3)C(=O)N2c2cc(OC)c(OC)c(OC)c2)cc1 | -36% (active)
O=C(CCCSc1nc(-c2ccccc2)cc(-c2ccc(Cl)cc2)n1)NO | -15.8% (active)
Nc1ccn(C2OC(CO)C(O)C2F)c(=O)n1 (stereo not given) | 105%
CCOc1cccc(/C=N/NC(=O)c2ccccc2Nc2ccnc(C(F)(F)F)c2)c1O | -4.47% (active)
COc1cc(NN=C(c2ccc(O)cc2)c2ccc(O)cc2)c([N+](=O)[O-])cc1[N+](=O)[O-] | 133%
Clc1ccc(-c2nc(-c3c[nH]c4ncccc34)cs2)cc1 | 87.4% [100 µM]
Oc1ccccc1/C=N/N=C\c1ccccc1Cl | 30.9%
O=C(Nc1nc(-c2ccccc2)cc(-c2ccc(Cl)cc2)n1)c1ccncc1 | 110%
CCC(C)[C@H](NC(C)=O)C(=O)N[C@@H](CCCNC(=N)N)C(=O)N[C@@H](CCCCN)C(=O)N[C@@H](CC1CCC(O)CC1)C(=O)NC(C(=O)N[C@@H](CCSC)C(=O)N[C@@H](CCCNC(=N)N)C(=O)N[C@@]1(C)CCC/C=C\CCC[C@@](C)(C(=O)NC(C(=O)N[C@@H](CCC(=O)O)C(=O)N[C@@H](CC(C)C)C(=O)N[C@H](C(=O)N[C@@H](CCC(=O)O)C(N)=O)C(C)C)[C@@H](C)O)NC(=O)[C@H](CCC(N)=O)NC(=O)[C@H](CC(C)C)NC(=O)[C@H](CC(C)C)NC1=O)[C@@H](C)O (stereo not given in full) | 97.3%
c1cnc2nc3c(cc2c1)oc1ccccc13 | 96.4%
Cc1c2cc[nH]c(=O)c2c(C)c2c1[nH]c1ccc(OC(=O)c3ccccc3)cc12 | 51.3%
CCCCCCCC/C=C/CCCCCCCC1=NC(C)(C)CN1C(C)C | -65.6% (active)
CC(=O)Nc1ccc2c(c1)Cc1c(F)c(F)c(F)c(F)c1-2 | 65.5%
CN1CCc2c(sc3nc4n(-c5ccc(Cl)cc5)cnn4c(=O)c23)C1 | 105%

SMILES | growth
O=C(/C(Br)=C/c1ccccc1)c1ccccc1 | -2.59% (active)
CC(C)(C)OC(=O)c1ccc(NCc2cc(O)ccc2O)cc1 | -39.3% (active)
CCOC(=O)c1ccc(Nc2sc(C(=O)c3cccc([N+](=O)[O-])c3)c(N)c2C#N)cc1 | 4.04% (active)
CC(=O)OC(c1ccccc1)C1CCOC1=O (stereo not given) | 113%
COC(=O)c1ccc(NC(=O)CSc2nc(-c3ccc(F)cc3)nc3ccccc23)cc1 | 94.3%
COc1ccc(C2SCC(=O)N2NC(=O)c2ccc(NC(=O)c3ccccn3)cc2)cc1OC (stereo not given) | 110%
O=C([O][Sn]([O]C(=O)c1ccccn1)([c]1ccccc1)[c]1ccccc1)c1ccccn1 | 68.5%
O=C(Nc1ccc(OS(=O)(=O)c2ccc(F)cc2)cc1)c1ccc(Cl)cc1 | 90.9%
O=C1/C(=C/c2ccc(O)cc2)Oc2ccc(Cl)cc21 | 81%
COc1ccc(CCN2CCC(Nc3nc4ccccc4n3Cc3ccc(F)cc3)CC2)cc1 | -53.5% (active)
NS(=O)(=O)c1cc(Br)c2c(c1)S(=O)(=O)NCN2 | 71.2%
COc1cc(C)cc2oc3oc(=O)c(C(=O)c4cc5cc(Br)ccc5o4)cc3c(=O)c12 | 103%
Clc1ccc(-c2cnc3c(-c4ccnc(N5CCNCC5)c4)cnn3c2)cc1 | -33.7% (active)
c1cnc2ccc3ncccc3c2c1 | 98.9%
COc1ccc(C(=O)c2cc(OC)c(OC)c(OC)c2)cc1/C=C/C(=O)c1ccc2c(c1)OCO2 | 27.5%
CC1=C([Se]CC(OC(=O)[C@@H](CO)NC(=O)OC(C)(C)C)C(=O)NC(C)(C)C)C(=O)c2ccccc2C1=O (stereo not given in full) | -36.2% (active)
CCCC(=O)NNc1[nH]c(-c2cc(OC)c(OC)c(OC)c2)cc1C(=O)OCC | -11.1% (active)
O=Nc1c(-c2c(O)[nH]c3ncccc23)[nH]c2ccccc12 | 125%
CN(C)c1ccc(-c2cc(-c3ccc(Nc4nc(Nc5ccc(Cl)cc5)nc(Nc5ccc(Cl)cc5)n4)cc3)nc(N)c2C#N)cc1 | 68%
O=c1[nH]c(=O)n(C2CC(O)C(CO)O2)cc1CO (stereo not given) | 107%
